From the supplement of paper PMC7156485
± gives the standard deviation of the averaged measurements.

What was measured:
Details in all cases: concentration: 10 µM; 24 h
[1] = system: HCC1569; experiment: cell number relative to DMSO (% of DMSO); higher = more cells (less growth inhibition / toxicity)
Summary of the method: (§1)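 Cell number or H1.0 nuclear intensity appears as percent of the plate control, based on the median of replicates. Measurements came from HCC1569 and TDF cells exposed in triplicate to compounds at 10 µM for 24 h at 37 °C, then imaged in six fields per well at ×10. Positional effects were smoothed out of HCC1569 values.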

[2] = system: TDF; experiment: as above
Summary of the method: as §1

[3] = system: TDF; experiment: H1.0 immunofluorescence intensity relative to DMSO (% of DMSO); higher = stronger H1.0 induction, active = 120 or more
Summary of the method: as §1

[4] = system: HCC1569; experiment: H1.0 immunofluorescence intensity relative to DMSO (% of DMSO); higher = stronger H1.0 induction, active = 140 or more
Summary of the method: as §1
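For H1.0 immunofluorescence intensity relative to DMSO in this document: TDF is a line of transformed human dermal fibroblasts of mesenchymal origin.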
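For cell number relative to DMSO in this document: TDF denotes transformed human dermal fibroblasts of mesenchymal origin.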

Row | Structure (SMILES) | cell number [1] | cell number [2] | H1.0 immunofluorescence intensity [3] | H1.0 immunofluorescence intensity [4]
1 | CCCCCCC=CCCCCCCCCCC(=O)O [11(Z)-Octadecenoic acid] | 99.8 | 101 | 112 (inactive) | 105 (inactive)
2 | OCc1c[nH]c2ccccc12 [Indole-3-carbinol] | 97.5 | 109 | 102 (inactive) | 110 (inactive)
3 | CC(=O)NC(CSCC=C(C)CCC=C(C)CCC=C(C)C)C(=O)O (centres undefined) [Acetyl-farnesyl-cysteine] | 100 | 104 | 97.2 (inactive) | 96.3 (inactive)
4 | O=c1[nH]ccc2c(O)cccc12 [1,5-Isoquinolinediol] | 100 | 97.2 | 87.9 (inactive) | 91.6 (inactive)
5 | CCCCCCCCCCCCCCCCOCC(COP(=O)([O-])OCC[N+](C)(C)C)OC(=O)NC (centres undefined) | 103 | 95.7 | 95.7 (inactive) | 101 (inactive)
6 | COc1ccc2cc1Oc1ccc(cc1)CC1c3cc(c(OC)cc3CCN1C)Oc1c(OC)c(OC)cc3c1C(C2)N(C)CC3 (centres undefined) [Isotetrandrine] | 97.9 | 83.8 | 111 (inactive) | 103 (inactive)
7 | CN(C)c1ccc(O)c2c1CC1CC3C(N(C)C)C(=O)C(C(N)=O)=C(O)C3(O)C(=O)C1=C2O.Cl (centres undefined) | 99.2 | 96.9 | 95.5 (inactive) | 91.5 (inactive)
8 | Cl.NC(N)=NC(=O)Cc1c(Cl)cccc1Cl [Guanfacine hydrochloride] | 104 | 114 | 86.8 (inactive) | 91.5 (inactive)
9 | Cl.Nc1c2c(nc3ccccc13)CCCC2 [9-Amino-1,2,3,4-tetrahydroacridine hydrochloride] | 105 | 103 | 94.8 (inactive) | 94.2 (inactive)
10 | COc1ccc(-c2coc3cc(O)cc(O)c3c2=O)cc1 [Biochanin A] | 106 | 97.4 | 93.9 (inactive) | 90.6 (inactive)
11 | O.O=P(O)(O)C(O)(Cn1ccnc1)P(=O)(O)O | 99.2 | 94 | 94.5 (inactive) | 102 (inactive)
12 | CCCNC1CCc2nc(N)sc2C1 (centres undefined) [Pramipexole] | 101 | 97.5 | 94.4 (inactive) | 107 (inactive)
13 | O=C(Nc1cccc(-c2ccccc2)c1)OC1CCCCC1 [cyclohexyl [1,1'-biphenyl]-3-ylcarbamate] | 105 | 94.2 | 93.4 (inactive) | 88.6 (inactive)
14 | O=C(Nc1ccc(Cl)cc1)c1ccccc1NCc1ccncc1 [VEGF Receptor Tyrosine Kinase Inhibitor II] | 106 | 96.3 | 96.5 (inactive) | 98.1 (inactive)
15 | CCC(c1ccc(O)cc1)C(CC)c1ccc(O)cc1 (centres undefined) [Hexestrol] | 100 | 102 | 94.1 (inactive) | 119 (inactive)
16 | CNCCCC1c2ccccc2C=Cc2ccccc21.Cl [Protriptyline hydrochloride] | 92.7 | 99.5 | 109 (inactive) | 117 (inactive)
17 | COc1ccc2cc1Oc1ccc(cc1)CC1c3cc(c(OC)cc3CCN1C)Oc1c(OC)c(OC)c(OC)c3c1C(C2)N(C)CC3 (centres undefined) [Hernandezine] | 93.5 | 93 | 106 (inactive) | 110 (inactive)
18 | CC(C)C(=O)Nc1ncc(-c2cc(C(F)F)nn2-c2c(Cl)cccc2Cl)s1 | 75.5 | 69.8 | 111 (inactive) | 111 (inactive)
19 | COC(=O)C1=C(C)NC(C)=C(C(=O)OCCCN2CCC(c3ccccc3)(c3ccccc3)CC2)C1c1cccc([N+](=O)[O-])c1 (centres undefined) [Niguldipine] | 88.2 | 99 | 98.5 (inactive) | 126 (inactive)
20 | Cl.Cl.Fc1ccc(C(c2ccc(F)cc2)N2CCN(CC=Cc3ccccc3)CC2)cc1 [Flunarizine dihydrochloride] | 101 | 110 | 89.1 (inactive) | 97.3 (inactive)
21 | Cn1nnc2c(C(N)=O)ncn2c1=O [Temozolomide] | 105 | 91.4 | 105 (inactive) | 101 (inactive)
22 | CCOC(OCC)P(=O)(O)CCCNCc1ccc(Cl)c(Cl)c1 | 108 | 95.6 | 98.3 (inactive) | 102 (inactive)
23 | C=CC(C)(O)CCC1C(=C)CCC2C(C)(C)CCCC12C (centres undefined) [Manool] | 104 | 87.8 | 99.4 (inactive) | 90.8 (inactive)
24 | CC1CCN(CCC2CCCN2S(=O)(=O)c2cccc(O)c2)CC1.Cl (centres undefined) | 102 | 109 | 92.1 (inactive) | 107 (inactive)
25 | CN1CCC(=C2c3ccccc3CC(=O)c3sccc32)CC1 [Ketotifen] | 104 | 102 | 97.6 (inactive) | 124 (inactive)
26 | Cl.N=C(N=C(N)N)N1CCOCC1 [Moroxydine.HCl] | 106 | 120 | 98.7 (inactive) | 88.6 (inactive)

Row | Structure (SMILES) | cell number [1] | cell number [2] | H1.0 immunofluorescence intensity [3] | H1.0 immunofluorescence intensity [4]
27 | CCCCCC=CCC=CC=CC=CC(SCC(N)C(=O)O)C(O)CCCC(=O)O (centres undefined) [Leukotriene E4] | 103 | 101 | 92.6 (inactive) | 102 (inactive)
28 | NCCCCCCCCCCN [1,10-Diaminodecane] | 101 | 98.7 | 89.4 (inactive) | 88.5 (inactive)
29 | Br.C=CCN1CCc2c(cc(O)c(O)c2Cl)C(c2ccccc2)C1 (racemic) | 94.1 | 79.4 | 96.2 (inactive) | 107 (inactive)
30 | N#CC(=C(N)Sc1ccc(N)cc1)c1ccccc1C(F)(F)F | 102 | 115 | 90.6 (inactive) | 126 (inactive)
31 | O=c1c(-c2ccc(O)cc2)coc2cc(O)cc(O)c12 [Genistein] | 97.9 ± 4.4 | 99 ± 4.5 | 92.8 (inactive) | 97.6 (inactive)
32 | N#CC(=C1Nc2ccccc2S1)c1ccnc(NCCc2cccnc2)n1 [JNK Inhibitor V] | 73.6 | 87.4 | 108 (inactive) | 123 (inactive)
33 | CC(CCc1ccc(O)cc1)NCCc1ccc(O)c(O)c1.Cl (centres undefined) [Dobutamine.HCl] | 104 | 111 | 83.4 (inactive) | 105 (inactive)
34 | NC(Cc1ccc(O)c(O)c1)C(=O)O (centres undefined) [Levodopa] | 96.9 | 102 | 93.3 (inactive) | 96.9 (inactive)
35 | O=C(C=Cc1ccc(O)c(O)c1)OC(Cc1ccc(O)c(O)c1)C(=O)O (centres undefined) [Rosmarinic acid] | 104 ± 2.8 | 101 ± 6.3 | 97.7 (inactive) | 98.7 (inactive)
36 | O=C(O)CCC(=O)N1CCC[C@H]1C(=O)O [N-Succinyl-L-proline] | 99.6 | 100 | 102 (inactive) | 104 (inactive)
37 | CC#CC(=O)Nc1cc2c(Nc3ccc(F)c(Cl)c3)ncnc2cn1 [EGFR/ErbB-2/ErbB-4 Inhibitor] | 87.1 | 78.2 | 104 (inactive) | 113 (inactive)
38 | CCCCCCCCCCC1=C(C)C(=O)C(OC)=C(OC)C1=O [Decylubiquinone] | 101 | 89.2 | 94.8 (inactive) | 91.8 (inactive)
39 | CC(C)Cc1ccc(C(C)C(=O)NO)cc1 (centres undefined) [Ibuproxam] | 103 | 101 | 87.3 (inactive) | 95.2 (inactive)
40 | CC(=O)OCC(=O)C1(O)CCC2C3CCC4=CC(=O)CCC4(C)C3C(=O)CC21C (centres undefined) [Cortisone 21-acetate] | 101 | 120 | 97.5 (inactive) | 89.1 (inactive)
41 | CC(C)c1cc(/C=C(\C#N)C(=O)NCCCc2ccccc2)cc(C(C)C)c1O | 89.5 | 81.8 | 97.9 (inactive) | 141 (active)
42 | CCOc1nc2cccc(C(=O)O)c2n1Cc1ccc(-c2ccccc2-c2nc(=O)o[nH]2)cc1 | 79.7 | 101 | 103 (inactive) | 137 (inactive)
43 | Br.Br.N=C(N)SCCc1cccc(CCSC(=N)N)c1 [1,3-PBIT dihydrobromide] | 117 | 113 | 97.4 (inactive) | 98.4 (inactive)
44 | CCCCCCC(C(C)O)n1cnc2c(N)ncnc21.Cl (stereo not drawn) [erythro-9-(2-Hydroxy-3-nonyl)adenine hydrochloride] | 104 | 108 | 90.1 (inactive) | 88.6 (inactive)
45 | CCn1c(=O)c2[nH]c(-c3ccccc3)nc2n(CC)c1=O [1,3-Diethyl-8-phenylxanthine] | 98.9 | 103 | 90.7 (inactive) | 87.1 (inactive)
46 | COc1ccc(CNC(=O)Nc2ncc([N+](=O)[O-])s2)cc1 [GSK-3b Inhibitor VIII] | 91 | 106 | 96.6 (inactive) | 128 (inactive)
47 | CS(=O)(=O)O.CSc1ccc2c(c1)C(N1CCN(C)CC1)Cc1ccccc1S2 (centres undefined) [Methiothepin mesylate] | 91.1 | 102 | 111 (inactive) | 128 (inactive)
48 | CCCCCC=CCC=CCCCCCCCCC(=O)O [10(Z),13(Z)-Nonadecadienoic acid] | 98.3 | 96.2 | 109 (inactive) | 103 (inactive)
49 | COC1C(OC(=O)C=CC=CC=CC=CC(=O)O)CCC2(CO2)C1C1(C)OC1CC=C(C)C (centres undefined) [Fumagillin] | 104 ± 1.1 | 98.7 ± 8.4 | 98.9 (inactive) | 91.2 (inactive)
50 | CN(C)CCCN1c2ccccc2CCc2ccc(Cl)cc21.Cl [Clomipramine hydrochloride] | 89.6 | 102 | 107 (inactive) | 122 (inactive)
51 | CNC(CC(C)C)C(=O)NC1C(=O)NC(CC(N)=O)C(=O)NC2C(=O)NC3C(=O)NC(C(=O)NC(C(=O)O)c4cc(O)cc(O)c4-c4cc3ccc4O)C(O)c3ccc(c(Cl)c3)Oc3cc2cc(c3OC2OC(CO)C(O)C(O)C2OC2CC(C)(N)C(O)C(C)O2)Oc2ccc(cc2Cl)C1O.Cl (centres undefined) [Vancomycin hydrochloride from Streptomyces orientalis] | 99.6 | 108 | 90.4 (inactive) | 101 (inactive)
